In PubChem BioAssay:
Calls of active or inactive are those of the source. Unless noted, no rule for the calls is given here.

What was measured:
[1] = tested on: Wnt5a (protein binding on small-molecule microarray); assay: small molecules binding Wnt5a protein – biophysical, small-molecule microarray, 635/667 nm fluorescence, primary screen (AID 1142); details: 635 nm fluorescence, higher = more signal;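 also: fluorescence read at 667 nm with signal to noise per printed feature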
[2] = ATP-based viability of Huh7 replicon cells – cell-based, CellTiter-Glo luminescence, basal, 48 h, cytotoxicity control for HCV replication inhibitor project, primary screen (AID 1143); details: higher = more signal, called active from +8 up or from −8 down;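 also: Huh7 hepatoma cells carrying a hepatitis C replication reporter with no stimulus; test concentration not given here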
[3] = Pseudomonas biofilm growth suppression – PAO1 strain, BacTiter-Glo luminescence, LB-PBS, primary screen (AID 1144); details: P. aeruginosa PAO1 biofilm, 12 h, higher = more signal
[4] = basal CRE-LacZ reporter activity in PC12 – cell-based, unstimulated, primary screen (AID 1145); details: no forskolin, luminescence, 4.5 h, higher = more signal, called active from +8 up or from −8 down
[5] = forskolin-driven CRE-LacZ activity in PC12 – cell-based, CRE-LacZ reporter, forskolin-stimulated, primary screen (AID 1146); details: luminescence, 4.5 h, higher = more signal, called active from +8 up or from −8 down;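 also: PC12 cells with 6xCRE LacZ reporter stimulated by forskolin 10 µM; beta-galactosidase reporter signal reflecting CREB driven transcription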
[6] = target: Streptavidin (Streptomyces avidinii) (UniProt P22629); assay: compounds binding control protein streptavidin – biophysical, small-molecule microarray, 635/667 nm fluorescence, artefact control for SMM compound annotation, primary screen (AID 1147); details: higher = more signal;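 also: signal reflects streptavidin binding to arrayed compounds as a control protein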
Chain of Streptavidin (Streptomyces avidinii) (P22629 whole entry, looked up): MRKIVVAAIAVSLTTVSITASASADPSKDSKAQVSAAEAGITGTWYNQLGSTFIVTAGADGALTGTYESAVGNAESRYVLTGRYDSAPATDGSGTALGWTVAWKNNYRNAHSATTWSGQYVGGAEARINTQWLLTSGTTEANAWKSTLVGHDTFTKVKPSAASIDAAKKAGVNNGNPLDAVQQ

[7] = probe aInhba binding on compound microarray – biochemical, small-molecule microarray, 635/667 nm fluorescence, primary screen (AID 1148); details: higher = more signal;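 also: score merges 667nm spot fluorescence with signal-to-noise for antibody binding to printed compounds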
Torsin-1A (Homo sapiens) [8] = target: Torsin-1A (Homo sapiens) (UniProt O14656); assay: TOR1A wild-type binding on microarray – cell lysate, small-molecule microarray, lysate, 635/667 nm, primary screen (AID 1149); details: COS7 hTOR1A-WT lysate, 635 nm fluorescence, higher = more signal
Chain of Torsin-1A (Homo sapiens) (O14656 whole entry, looked up): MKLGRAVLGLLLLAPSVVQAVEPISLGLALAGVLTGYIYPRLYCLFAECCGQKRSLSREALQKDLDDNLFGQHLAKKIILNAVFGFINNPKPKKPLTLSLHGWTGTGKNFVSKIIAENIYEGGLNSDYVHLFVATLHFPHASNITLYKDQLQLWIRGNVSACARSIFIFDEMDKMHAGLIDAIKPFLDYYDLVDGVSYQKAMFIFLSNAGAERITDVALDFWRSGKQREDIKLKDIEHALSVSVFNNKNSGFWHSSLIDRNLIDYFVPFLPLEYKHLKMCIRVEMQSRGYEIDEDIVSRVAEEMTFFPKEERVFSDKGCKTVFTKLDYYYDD

Torsin-1A (Homo sapiens) [9] = target: Torsin-1A (Homo sapiens) (UniProt O14656); assay: torsin A mutant lysate binding on microarrays – cell lysate, small-molecule microarray, COS7 lysate, 635/667 nm fluorescence, primary screen (AID 1150); details: COS7 hTOR1A mutant lysate, 635 nm fluorescence, higher = more signal;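 also: score pools 667 nm emission and signal to noise measuring lysate protein binding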
[10] = tested on: Sonic hedgehog protein (Shh); assay: Sonic hedgehog microarray binding compounds – biochemical, small-molecule microarray, 635/667 nm fluorescence, primary screen (AID 1151); details: 635 nm fluorescence, higher = more signal;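 also: Shh protein binding to compounds spotted on small-molecule microarray slides; score combines spot fluorescence intensity with signal-to-noise across triplicate slides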
[11] = optical density shifts of acrAB sulA E. coli – strain DRC41, OD650, 48 h, E. coli filamentation inducer project, primary screen (AID 1152); details: higher = more signal, called active from +8 up or from −8 down;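 also: E. coli MC1000 strain DRC41 lacking acrAB efflux pump and sulA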
[12] = probe aLefty1 binding on compound microarray – biochemical, small-molecule microarray, 635/667 nm fluorescence, primary screen (AID 1153); details: higher = more signal;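 also: score merges spot fluorescence with signal-to-noise ratio from the scanned slide images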
[13] = plasmodial surface anion channel blockers, osmotic lysis – cell-based, P. falciparum Indochina, OD700, 1 h, primary screen (AID 1154); details: P. falciparum Indochina infected RBC osmotic lysis, higher = more signal, called active from +8 up or from −8 down
[14] = plasmodial surface anion channel blockers, osmotic lysis – cell-based, P. falciparum Indochina, OD700, 2 h, primary screen (AID 1155);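 also: lysis reports solute entry through the parasite surface anion channel PSAC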; details: P. falciparum Indochina infected erythrocytes, higher = more signal, called active from +8 up or from −8 down
[15] = changes in parasitized red cell lysis, either direction – P. falciparum Indochina, OD700, 3 h, PSAC antagonist project, primary screen (AID 1156); details: P. falciparum-infected erythrocytes, osmotic lysis, higher = more signal, called active from +8 up or from −8 down
[16] = plasmodial surface anion channel blockers, osmotic lysis – cell-based, P. falciparum Indochina, OD700, 18 h, primary screen (AID 1157); details: P. falciparum Indochina infected erythrocytes, osmotic lysis OD700, 18 h; higher = more signal, called active from +8 up or from −8 down
[17] = S6 kinase pathway phospho-S6 level changes – cell-based, A549, cytoblot, luminescence, serum-stimulated, primary screen (AID 1158); details: 5 h, higher = more signal;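 also: serum-stimulated A549 lung adenocarcinoma cells; signal is phosphorylated S6 detected by cytoblot immunostaining with HRP secondary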
[18] = target: NADPH oxidase 2 (Homo sapiens) (UniProt P04839); assay: compounds shifting NOX2 Amplex Red fluorescence – cell-based, HEK293-NOX2, PMA-stimulated, NOX inhibitor project, primary screen (AID 1159); details: 45 min, higher = more signal, called active from +8 up or from −8 down; also: test concentration not given here
Chain of NADPH oxidase 2 (Homo sapiens) (P04839 whole entry, looked up): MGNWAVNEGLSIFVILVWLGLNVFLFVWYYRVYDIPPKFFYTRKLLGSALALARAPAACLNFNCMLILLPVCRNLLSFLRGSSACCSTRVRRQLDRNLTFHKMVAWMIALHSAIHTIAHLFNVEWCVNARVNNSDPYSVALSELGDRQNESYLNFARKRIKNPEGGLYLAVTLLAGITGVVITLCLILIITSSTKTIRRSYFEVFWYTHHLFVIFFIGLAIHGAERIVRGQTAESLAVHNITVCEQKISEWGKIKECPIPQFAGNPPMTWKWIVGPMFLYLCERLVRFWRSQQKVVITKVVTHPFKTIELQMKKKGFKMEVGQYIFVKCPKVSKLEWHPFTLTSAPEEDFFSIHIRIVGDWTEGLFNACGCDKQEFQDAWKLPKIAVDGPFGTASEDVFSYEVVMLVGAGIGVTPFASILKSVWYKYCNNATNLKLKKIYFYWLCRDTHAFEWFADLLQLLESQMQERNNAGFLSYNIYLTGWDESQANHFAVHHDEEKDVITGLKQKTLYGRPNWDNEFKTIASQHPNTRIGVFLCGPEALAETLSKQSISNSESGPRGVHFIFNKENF

[19] = target: NADPH oxidase 4 (Homo sapiens) (UniProt Q9NPH5); assay: compounds shifting NOX4 Amplex Red fluorescence – cell-based, HEK293-NOX4, tetracycline-induced, NOX inhibitor project, primary screen (AID 1160); details: HEK293-NOX4, Amplex Red H2O2 fluorescence, 45 min; higher = more signal, called active from +8 up or from −8 down
Chain of NADPH oxidase 4 (Homo sapiens) (Q9NPH5 whole entry, looked up): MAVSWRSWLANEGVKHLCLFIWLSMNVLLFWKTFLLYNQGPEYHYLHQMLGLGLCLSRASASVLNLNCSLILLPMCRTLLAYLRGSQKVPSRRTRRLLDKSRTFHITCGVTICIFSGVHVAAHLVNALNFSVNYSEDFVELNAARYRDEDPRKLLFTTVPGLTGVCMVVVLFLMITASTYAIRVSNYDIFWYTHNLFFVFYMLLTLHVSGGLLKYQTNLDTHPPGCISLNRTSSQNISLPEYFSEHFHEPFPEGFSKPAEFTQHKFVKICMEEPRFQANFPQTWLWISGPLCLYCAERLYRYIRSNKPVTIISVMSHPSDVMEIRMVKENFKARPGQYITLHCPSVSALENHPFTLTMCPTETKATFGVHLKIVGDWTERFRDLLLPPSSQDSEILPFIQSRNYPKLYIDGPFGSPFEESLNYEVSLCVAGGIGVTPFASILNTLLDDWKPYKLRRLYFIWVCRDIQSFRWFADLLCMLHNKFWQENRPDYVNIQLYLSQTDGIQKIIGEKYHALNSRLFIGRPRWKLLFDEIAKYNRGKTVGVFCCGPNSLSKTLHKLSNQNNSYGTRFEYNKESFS

[20] = target: NADPH oxidase 5 (Homo sapiens) (UniProt Q96PH1); assay: compounds shifting NOX5 Amplex Red fluorescence – cell-based, HEK293-NOX5, NOX inhibitor project, primary screen (AID 1161); details: HEK293-NOX5, ionomycin, 45 min, higher = more signal
Chain of NADPH oxidase 5 (Homo sapiens) (Q96PH1 whole entry, looked up): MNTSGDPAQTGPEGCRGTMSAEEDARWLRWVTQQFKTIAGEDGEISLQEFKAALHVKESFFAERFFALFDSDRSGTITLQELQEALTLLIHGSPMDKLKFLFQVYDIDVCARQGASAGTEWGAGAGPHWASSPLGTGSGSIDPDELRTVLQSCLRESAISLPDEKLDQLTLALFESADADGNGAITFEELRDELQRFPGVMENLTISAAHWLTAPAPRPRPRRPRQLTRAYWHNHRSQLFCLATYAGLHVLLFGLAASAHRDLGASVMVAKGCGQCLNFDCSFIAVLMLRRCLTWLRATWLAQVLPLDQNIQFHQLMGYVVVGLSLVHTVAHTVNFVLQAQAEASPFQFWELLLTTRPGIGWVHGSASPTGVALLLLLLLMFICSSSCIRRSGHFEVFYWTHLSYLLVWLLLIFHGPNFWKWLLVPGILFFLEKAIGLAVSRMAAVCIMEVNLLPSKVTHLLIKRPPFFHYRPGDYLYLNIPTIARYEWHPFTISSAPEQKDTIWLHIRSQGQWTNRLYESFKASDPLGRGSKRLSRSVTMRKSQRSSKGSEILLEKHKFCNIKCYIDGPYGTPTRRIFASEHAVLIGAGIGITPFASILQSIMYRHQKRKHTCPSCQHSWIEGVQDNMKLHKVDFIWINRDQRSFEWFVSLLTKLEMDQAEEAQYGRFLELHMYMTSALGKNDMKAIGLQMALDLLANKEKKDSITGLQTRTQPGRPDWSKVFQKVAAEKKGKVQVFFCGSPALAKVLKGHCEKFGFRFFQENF

| Compound | composite z-score [1] | z-score [2] | z-score [3] | z-score [4] | z-score [5] | composite z-score [6] | composite z-score [7] | composite z-score (Torsin-1A (Homo sapiens) [8]) | composite z-score (Torsin-1A (Homo sapiens) [9]) | composite z-score [10] | z-score [11] | composite z-score [12] | z-score [13] | z-score [14] | z-score [15] | z-score [16] | z-score [17] | z-score [18] | z-score [19] | z-score [20] |
| --- | --- | --- | --- | --- | --- | --- | --- | --- | --- | --- | --- | --- | --- | --- | --- | --- | --- | --- | --- | --- |
| COC(=O)[C@@H]1CC[C@H](C)[C@@H](c2ccc(C)cc2)N1C(=O)c1ccc(C=NOC[C@@H](O)COCc2ccco2)cc1 | -0.523 | -1.83 (inactive) | 1.18 (inactive) | 5.89 (inactive) | -0.309 (inactive) | -1.24 | -0.341 | -1.72 | -2.05 | -0.334 | 1.06 (inactive) | -0.255 | 5.79 (inactive) | 0.944 (inactive) | -0.0224 (inactive) | 1.05 (inactive) | -1.05 | -0.0479 (inactive) | -0.0106 (inactive) | 0.254 |
| COC(=O)[C@@]1(Cc2ccc(F)cc2)[C@H]2c3cc(C(=O)N(C)C)n(Cc4ccc(OC)c(OC)c4)c3C[C@H]2CN1C(=O)c1ccccc1 | 0.702 | -3.26 (inactive) | -0.642 (inactive) | 0.194 (inactive) | 0.426 (inactive) | 0.319 | 0.351 | 0.0209 | 0.1 | -0.715 | -1.19 (inactive) | 0.109 | 0.933 (inactive) | -0.512 (inactive) | 0.746 (inactive) | -1.37 (inactive) | 2.19 | -3.29 (inactive) | -1.97 (inactive) | -4.09 |
| COc1ccc(-c2nc3c(c4c2C[C@H](C)OC4)CN(CCC(C)C)CC3)cc1 | -0.0798 | -0.333 (inactive) | -1.22 (inactive) | 7.06 (inactive) | -1.11 (inactive) | 0.141 | -0.0791 | -0.253 | 0.0824 | 1.32 | 0.498 (inactive) | 0.0687 | 1.78 (inactive) | 0.673 (inactive) | 0.511 (inactive) | 0.123 (inactive) | -0.0895 | -0.112 (inactive) | 0.239 (inactive) | 0.684 |
| O=C1C[C@@H](O)[C@@H](O)[C@@H]2[C@@H]3C(=O)N(c4cccc(Oc5ccccc5)c4)C(=O)[C@@H]3CC[C@@H]12 | 0.111 | -0.146 (inactive) | 1.27 (inactive) | 1.24 (inactive) | 0.061 (inactive) | 0.251 | 0.0227 | 0.446 | 0.463 | 0.521 | -0.268 (inactive) | -0.0652 | 0.956 (inactive) | -0.329 (inactive) | 0.406 (inactive) | 0.0818 (inactive) | -0.363 | -0.837 (inactive) | -0.154 (inactive) | 0.558 |
| C=CC[C@@H]1C=C[C@H](ON=C[C@@H](OC)[C@H](C)C=CCC(=O)OC)[C@@H](CO)O1 | 0.313 | 0.669 (inactive) | 0.0583 (inactive) | -0.957 (inactive) | -0.385 (inactive) | -0.259 | 0.157 | 0.434 | 0.352 | 0.224 | 0.324 (inactive) | 0.0533 | 0.815 (inactive) | 1.25 (inactive) | -0.335 (inactive) | 0.465 (inactive) | -0.782 | -0.022 (inactive) | -0.102 (inactive) | -0.255 |
| CCCCCN1CC=CC23O[C@@H]4C=CCOC(=O)[C@@H]4[C@H]2C(=O)N(CCCCCCO)[C@@H]3C1=O (stereo not given in full) | -0.485 | 0.0442 (inactive) | 0.851 (inactive) | -0.342 (inactive) | 0.124 (inactive) | -0.976 | -0.15 | -1.78 | -0.966 | -0.837 | 0.191 (inactive) | -0.103 | 2.04 (inactive) | -0.0969 (inactive) | 0.748 (inactive) | 0.187 (inactive) | 0.0374 | 1.24 (inactive) | -0.482 (inactive) | 1.73 |
| COC(=O)[C@@]1(Cc2ccc(OC)cc2)[C@H]2c3cc(C(=O)N4CCCC4)n(Cc4cc(F)c(F)c(F)c4)c3C[C@H]2CN1C(=O)c1ccccc1 | 2.29 | -3.23 (inactive) | 0.112 (inactive) | 0.0041 (inactive) | 0.589 (inactive) | 2.6 | 1.87 | 0.188 | 0.538 | -0.241 | -2.13 (inactive) | 2.39 | 1.1 (inactive) | 1.07 (inactive) | 0.718 (inactive) | 0.911 (inactive) | -0.215 | 1.01 (inactive) | -0.256 (inactive) | 0.603 |
| CCOC(=O)CCN1C(=O)[C@H]2[C@H]3[C@H](O)[C@H](O)CC(=NOC[C@@H](O)COCc4ccco4)[C@H]3CC[C@H]2C1=O | -0.0068 | -4.31 (inactive) | -0.284 (inactive) | 1.41 (inactive) | 0.749 (inactive) | 0.0794 | -0.0627 | 0.291 | 0.18 | 0.856 | -0.923 (inactive) | -0.101 | 0.73 (inactive) | -1.31 (inactive) | 0.318 (inactive) | -2.76 (inactive) | 0.141 | -0.343 (inactive) | 0.0781 (inactive) | -0.498 |
